Source: PubChem
HCMV antiviral: inhibitors of human cytomegalovirus; HFF cells, HCMV-luciferase reporter, 72 h; hits give low values; activity change, negative = inhibition, % at 57.5 µM; 410,000 compounds, 4.5% hits; in the data active = activity change below about -60%; inconclusive = no clear call, values can overlap the other calls; inactive = above about -39%
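After 16 h attachment at 37C, HFF cells received test compound and HCMV-luciferase (1 PFU/cell); reporter luminescence read 72 h later, data normalized against buffer-only and known inhibitor Salinomycin.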
VACV Venus inh: inhibitors of vaccinia virus (Venus reporter) | Vaccinia virus Venus reporter expression, fluorescence | Potency, µM (doses to about 36.5 µM), without a hit: at the highest dose activity change, negative = inhibition, most hits filed as inhibitors | 330,000 compounds, 0.46% hits; calls by dose curve; tested in A549 cells; note: potency is the fitted concentration of half-maximal effect; nearly all actives have a fitted effect of over 30% in size
LmPK inh: inhibitors of Leishmania mexicana pyruvate kinase. Q27686. 290,000 compounds, 0.37% hits. purified LmPK, Kinase-Glo ATP luminescence, 1 h. Potency, µM (series often up to 57.5 µM), inactives show top-dose activity change, negative = inhibition, usual class: inhibitors; note: potency is the fitted concentration of half-maximal effect
Target sequence (Q27686 whole entry, looked up): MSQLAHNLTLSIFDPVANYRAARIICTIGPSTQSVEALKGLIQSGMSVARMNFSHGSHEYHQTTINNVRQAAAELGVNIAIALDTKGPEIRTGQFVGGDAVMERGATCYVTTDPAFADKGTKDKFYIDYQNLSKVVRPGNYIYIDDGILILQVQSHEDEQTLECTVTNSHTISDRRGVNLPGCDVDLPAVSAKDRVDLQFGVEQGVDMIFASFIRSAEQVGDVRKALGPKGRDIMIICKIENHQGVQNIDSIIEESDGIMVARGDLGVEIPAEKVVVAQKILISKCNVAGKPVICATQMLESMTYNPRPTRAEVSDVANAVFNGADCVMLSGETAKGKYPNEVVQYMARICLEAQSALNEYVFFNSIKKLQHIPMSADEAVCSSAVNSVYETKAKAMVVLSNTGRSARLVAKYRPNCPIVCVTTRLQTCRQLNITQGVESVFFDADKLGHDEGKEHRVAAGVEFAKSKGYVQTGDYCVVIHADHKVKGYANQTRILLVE
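Purified LmPK (0.1 nM) converted ADP (0.1 mM) to ATP with PEP (0.5 mM) in imidazole buffer pH 7.2 with KCl and MgCl2, 1 h at room temperature. ATP was read by Kinase-Glo luminescence; data normalized to uninhibited and no-enzyme controls.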
TbPYK inhibitor: inhibitors of Trypanosoma brucei pyruvate kinase; Q57TT1; TbPYK enzyme, Kinase-Glo Plus ATP luminescence, 45 min; Potency, µM (doses to about 76.8 µM), inactives show at the highest dose activity, negative = inhibition, usual class: inhibitors; 410,000 compounds, 0.12% hits; note: potency is the fitted concentration of half-maximal effect; nearly all actives have a fitted effect of over 50% in size
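Assay buffer: 50 mM TEA pH 7.2, 100 mM KCl, 10 mM MgCl2, 0.05% BSA, 0.01% Tween-20. Pyruvate kinase from T. brucei plus substrate met compound, then ADP (130 uM final). Luminescence was read post 45 min RT.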
VACV mCherry inh: vaccinia inhibition (mCherry reporter). 310,000 compounds, 0.63% hits. Potency, µM (doses to about 36.5 µM), without a hit: at the top dose activity change, negative = inhibition, hits mostly inhibitors. Vaccinia virus mCherry reporter infection, fluorescence; calls by dose curve; tested in A549 cells; note: potency is the fitted concentration of half-maximal effect; nearly all actives have a fitted effect of over 35% in size
Starred values were filed as active, the others as inactive; i = inactive; ? = inconclusive; / = no result shown; [ ] = remark or other dose. The list is not random: actives were taken first. Their share in the collection is about 5%. Unless noted, calls come from the whole dose curve; as a rule, active = well fitted curve in the direction sought with a large enough effect; inconclusive = small, poorly fitted or top-dose-only effect, or another doubt; inactive = no such curve, though single readings can be large; an effect the other way counts as inactive or inconclusive. % is set by controls: 0 for no effect and ±100 for the full control effect.

SMILES	HCMV antiviral	VACV Venus inh	LmPK inh	TbPYK inhibitor	VACV mCherry inh
Oc1ccc(Br)cc1/C=N/Nc1nc(N2CCCCC2)nc(N2CCOCC2)n1	?	-1%	4%	1%	-20%
Cc1ccc2nc(NC(=O)c3ccc(S(=O)(=O)N4CCC(C)CC4)cc3)sc2c1	-3	0%	/	-5%	-6%
CC(C)(C)OC(=O)N1CCC(C(=O)N[C@@H](Cc2c[nH]c3ccccc23)C(=O)O)CC1	3	/	-2%	8%	/
CCCC(=O)Nc1ccc(C(=O)Nc2cccc(OC)c2)cc1	-74*	/	-5%	0%	/
CCC(=O)Nc1nc2ccccc2n1Cc1ccccc1Cl	?	/	2%	-19%	/
CCOc1ccc(N(CC(=O)Nc2ccc(F)cc2F)S(=O)(=O)c2c(C)[nH]c(=O)[nH]c2=O)cc1	-25	3%	/	0%	-2%
CCn1nc(-c2ccccc2C)nc2c(=O)n(C)c(=O)nc1-2	/	6.3µM*	/	/	5.6µM*
CCCCNc1c(-c2ccc(SC(C)CC)c(OC)c2)nc2ccc(C)cn12 (stereo not given)	-94*	?	/	0%	?
CCOc1ccc(-c2nc(CSCC(=O)N3CCN(c4cccc(OC)c4)CC3)c(C)o2)cc1	-77*	?	10%	1%	?
O=C1N=c2ccccc2=C1c1sc(=O)[nH]c1O	4	/	10µM*	?	/
Cc1ccccc1OCC(O)CN (stereo not given)	-21	-28%	5%	8%	-6%
Oc1cc2ccccc2cc1-c1n[nH]c(=S)n1Cc1ccco1	14	/	?	?	/
COc1ccccc1Cn1c(/C=C/c2ccccc2)nc2ccccc21	-25	-25%	1%	-14%	-27%
CN(C(=O)CN1CCN(c2cc(-c3ccc(-c4ccccc4)cc3)ncn2)CC1)c1ccccc1	-67*	?	/	1%	?
CC(C)(C)c1ccc(C(=O)Nc2ccc([N+](=O)[O-])cn2)cc1	-25	-12%	0%	-3%	-23%
CCc1nc(-c2cc(S(=O)(=O)N3CCN(c4ccccc4)CC3)ccc2OC)no1	4	-12%	/	11%	-22%
O=C(Nc1cccc(C(F)(F)F)c1)c1cnn(-c2cccc(F)c2)c1C1CCNCC1	-77*	-19%[7.34 µM]	/	-3%	-18%[7.34 µM]
COc1ccc(Nc2c(-c3ccc(F)cc3)nc3nc(C)cc(C)n23)cc1	-67*	3%	/	3%	1%
Cc1nc(NC(=O)c2ccco2)sc1-c1csc(Nc2ccc(Cl)cc2Cl)n1	-77*	?	-1%	-4%	-23%
CC(=O)OC1CC(OC2C(O)CC(OC3C(O)CC(OC4CCC5(C)C(CCC6C5CCC5(C)C(C7=CC(=O)OC7)CCC65O)C4)OC3C)OC2C)OC(C)C1OC1OC(CO)C(O)C(O)C1O (stereo not given)	-98*	5.6µM*	/	-6%	4.5µM*
CNC(=O)CSc1nc2cc(S(=O)(=O)Nc3ccccc3OC)ccc2o1	-25	?	-2%	1%	13µM*
CCc1nnc(N/N=C/c2cccs2)n1N	36	?	0%	-7%	22µM*
Fc1ccc(C2=NOC(c3nnc(-c4ccccc4)o3)C2)cc1 (stereo not given)	-65*	-9%	1%	-1%	-2%
CCOc1cc2c(cc1OCC)-n1cccc1C(c1cccc(OCC)c1O)NC2 (stereo not given)	9	-2%	-2%	-14%	-18%
COc1ccccc1-c1c(C)c(C)nc(N)c1C#N	-72*	-13%	7%	2%	-22%
SMILES	HCMV antiviral	VACV Venus inh	LmPK inh	TbPYK inhibitor	VACV mCherry inh
CC1CCCC(NC(=O)CNCc2ccccc2F)C1C (stereo not given)	-38	-3%	2%	27%	-17%
CN1CCc2c(OCC(=O)N3N=C(c4cccs4)CC3c3ccc(F)cc3)cccc2C1=O (stereo not given)	-89*	-14%	6%	0%	-10%
S=C(NCCc1ccccc1)Nc1ccccc1Cl	-64*	2%	0%	-8%	i
Fc1ccc(-c2nnc(NC3=NCCCCC3)o2)cc1	-83*	-26%	16µM*	?	/
Nc1ccc(C23CC4CC(CC(CO)(C4)C2)C3)cc1	69	/	1%	1%	/
COc1cccc(CNC(=O)c2cc3oc4ccccc4c3n2C)c1OC	-35	-14%	8%	-5%	-19%[1.46 µM]
CCC(C)NC(=O)CCC(=O)OC1O[C@H]2OC3(C)CC[C@H]4[C@H](C)CCC(C1C)C24OO3 (stereo not given in full)	-76*	/	3%	9%	/
Cn1c(-c2ccccn2)[n+](C)c2ccccc21	-13	-10%	2%	-1%	i
COc1cc(-c2cc(-c3ccc(O)cc3)nc(N)c2C#N)ccc1O	-70*	?	0%	4%	-22%
CC(=O)O[C@H]1C[C@H](O[C@H]2[C@@H](O)C[C@H](O[C@H]3[C@@H](O)C[C@H](O[C@H]4CC[C@@]5(C)[C@H](CC[C@@H]6[C@@H]5C[C@@H](O)[C@]5(C)[C@@H](C7=CC(=O)OC7)CC[C@]65O)C4)O[C@@H]3C)O[C@@H]2C)O[C@H](C)[C@H]1O[C@@H]1O[C@H](CO)[C@@H](O)[C@H](O)[C@H]1O	/	2.5µM*	/	/	?
CCOc1ccccc1N1CCN(C(=S)Nc2ccc(S(=O)(=O)Nc3ncccn3)cc2)CC1	23	-6%	0%	1%	-4%
Cc1ccc(C(=O)NC2CC(C)(C)NC(C)(C)C2)cc1S(=O)(=O)N1CCOCC1	-11	-11%	/	-1%	i
